In PMC11006913 one finds binding signal data, which are given here for four sequences.

Numbering of substitutions follows the chain as printed.

Common to all, as to assay: PBM; 200 nM protein, PBS
Common to all, as to details: dsDNA, one strand shown

Assay [1] has as its target HOXB9 (Homo sapiens, UniProt P17482 171-250, T197M).
In assay [2] the target is HOXC9 (Homo sapiens, UniProt P31274 178-260, K195R).
The target in the next assay is T1, VENTX (Homo sapiens, UniProt O95231 78-163).
T1 sequence: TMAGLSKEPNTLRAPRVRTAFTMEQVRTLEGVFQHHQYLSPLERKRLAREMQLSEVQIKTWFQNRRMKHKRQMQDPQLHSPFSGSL

The target of assay [3] is HOXA7 (Homo sapiens, UniProt P31268 116-202).
Sequence of HOXA7 (Homo sapiens, UniProt P31268 116-202) (P31268 116-202): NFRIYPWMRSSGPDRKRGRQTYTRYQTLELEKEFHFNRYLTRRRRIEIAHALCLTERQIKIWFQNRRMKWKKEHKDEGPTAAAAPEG
Assay [4] has as its target HOXC10 (Homo sapiens, UniProt Q9NYD6 254-340).
Assay [5] deals with T2, PAX4 (Homo sapiens, UniProt O43316 9-242).
T2 sequence: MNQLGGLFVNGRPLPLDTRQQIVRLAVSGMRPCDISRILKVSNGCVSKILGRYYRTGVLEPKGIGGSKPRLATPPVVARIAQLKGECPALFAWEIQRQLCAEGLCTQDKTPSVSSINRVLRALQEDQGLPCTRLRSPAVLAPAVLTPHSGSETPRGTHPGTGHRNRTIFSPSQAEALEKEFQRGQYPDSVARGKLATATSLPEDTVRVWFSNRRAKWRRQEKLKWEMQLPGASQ

Assay [6] addresses HOXB6 (Homo sapiens, UniProt P17509 132-218, K202E).
Assay [7] addresses HOXB9 (Homo sapiens, UniProt P17482 171-250).
Assay [8] addresses HOXC9 (Homo sapiens, UniProt P31274 178-260).
Assay [9] addresses HOXC9 (Homo sapiens, UniProt P31274 178-260, R193K).
In assay [10] the target is HOXA2 (Homo sapiens, UniProt O43364 129-215, R185K).
Sequence of HOXA2 (Homo sapiens, UniProt O43364 129-215, R185K) (O43364 129-215 R185K): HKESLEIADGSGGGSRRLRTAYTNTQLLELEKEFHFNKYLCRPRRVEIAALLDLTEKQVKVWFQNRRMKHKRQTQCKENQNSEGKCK
For assay [11], the target named is HOXC10 (Homo sapiens, UniProt Q9NYD6 254-340, K271E).
Sequence of HOXC10 (Homo sapiens, UniProt Q9NYD6 254-340, K271E) (Q9NYD6 254-340 K271E): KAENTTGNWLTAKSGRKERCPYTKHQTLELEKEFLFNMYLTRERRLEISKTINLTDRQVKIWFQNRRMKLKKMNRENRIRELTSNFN
For a further assay, the target named is VAX1 (Homo sapiens, UniProt Q5SQQ9 86-172).
Sequence of VAX1 (Q5SQQ9 86-172): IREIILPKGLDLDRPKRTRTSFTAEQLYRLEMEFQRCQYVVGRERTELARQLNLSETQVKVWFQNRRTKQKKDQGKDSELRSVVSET
For assay [12], the target named is HOXB9 (Homo sapiens, UniProt P17482 171-250, R186Q).
Sequence of HOXB9 (Homo sapiens, UniProt P17482 171-250, R186Q) (P17482 171-250 R186Q): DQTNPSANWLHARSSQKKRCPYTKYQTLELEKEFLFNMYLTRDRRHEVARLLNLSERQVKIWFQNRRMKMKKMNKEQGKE
Assay [13] deals with HOXC9 (Homo sapiens, UniProt P31274 178-260, R222W).
Sequence of HOXC9 (Homo sapiens, UniProt P31274 178-260, R222W) (P31274 178-260 R222W): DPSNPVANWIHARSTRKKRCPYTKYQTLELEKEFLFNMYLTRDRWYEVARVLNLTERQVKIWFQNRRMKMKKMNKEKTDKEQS
Assay [14] deals with T3, PAX4 (Homo sapiens, UniProt O43316 9-242, R227W).
T3 sequence: T2 sequence with R219W

The target of assay [15] is HOXA2 (Homo sapiens, UniProt O43364 129-215, Y150S).
Sequence of HOXA2 (Homo sapiens, UniProt O43364 129-215, Y150S) (O43364 129-215 Y150S): as the sequence (O43364 129-215 R185K) above, with Y22S, K57R counted along it
Assay [16] deals with HOXA7 (Homo sapiens, UniProt P31268 116-202, W177C).
Sequence of HOXA7 (Homo sapiens, UniProt P31268 116-202, W177C) (P31268 116-202 W177C): as the sequence (P31268 116-202) above, with W62C counted along it
The target of assay [17] is HOXA2 (Homo sapiens, UniProt O43364 129-215).
Sequence of HOXA2 (Homo sapiens, UniProt O43364 129-215) (O43364 129-215): as the sequence (O43364 129-215 R185K) above, with K57R counted along it
Assay [18] deals with HOXB6 (Homo sapiens, UniProt P17509 132-218).
Sequence of HOXB6 (Homo sapiens, UniProt P17509 132-218) (P17509 132-218): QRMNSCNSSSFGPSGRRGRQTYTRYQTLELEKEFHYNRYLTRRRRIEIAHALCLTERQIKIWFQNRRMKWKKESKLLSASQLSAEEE

Sequence of HOXC10 (Homo sapiens, UniProt Q9NYD6 254-340) (Q9NYD6 254-340): as the sequence (Q9NYD6 254-340 K271E) above, with E18K counted along it
Sequence of HOXB6 (Homo sapiens, UniProt P17509 132-218, K202E) (P17509 132-218 K202E): as the sequence (P17509 132-218) above, with K71E counted along it
Sequence of HOXC9 (Homo sapiens, UniProt P31274 178-260, R193K) (P31274 178-260 R193K): as the sequence (P31274 178-260 R222W) above, with R16K, W45R counted along it
Sequence of HOXC9 (Homo sapiens, UniProt P31274 178-260, K195R) (P31274 178-260 K195R): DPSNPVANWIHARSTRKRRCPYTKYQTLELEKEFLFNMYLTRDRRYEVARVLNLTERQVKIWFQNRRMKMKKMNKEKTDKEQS
Sequence of HOXB9 (Homo sapiens, UniProt P17482 171-250, T197M) (P17482 171-250 T197M): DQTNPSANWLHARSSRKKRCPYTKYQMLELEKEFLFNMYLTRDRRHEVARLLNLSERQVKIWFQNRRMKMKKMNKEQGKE
Sequence of HOXB9 (Homo sapiens, UniProt P17482 171-250) (P17482 171-250): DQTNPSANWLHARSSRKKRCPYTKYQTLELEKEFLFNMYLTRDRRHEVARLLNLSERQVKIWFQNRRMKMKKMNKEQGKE
Sequence of HOXC9 (Homo sapiens, UniProt P31274 178-260) (P31274 178-260): as the sequence (P31274 178-260 R222W) above, with W45R counted along it

With CATAATTA, the binding signal with HOXB9 [1] is 10.3 upbm affinity estimate (log intensity, higher = more binding, comparable within an allelic series); in the assay with HOXC9 [2], 12.8 upbm affinity estimate (log intensity, higher = more binding, comparable within an allelic series); with VENTX, 12.6 upbm affinity estimate (log intensity, higher = more binding, comparable within an allelic series); with HOXA7 [3], 12 upbm affinity estimate (log intensity, higher = more binding, comparable within an allelic series); with HOXC10 [4] it was 12.3 upbm affinity estimate (log intensity, higher = more binding, comparable within an allelic series); in the assay with PAX4 [5] it was 12.5 upbm affinity estimate (log intensity, higher = more binding, comparable within an allelic series). Also, the binding signal in the assay with HOXB6 [6] was 10.2 upbm affinity estimate (log intensity, higher = more binding, comparable within an allelic series); in the assay with HOXB9 [7], 11.9 upbm affinity estimate (log intensity, higher = more binding, comparable within an allelic series); with HOXC9 [8], 12.8 upbm affinity estimate (log intensity, higher = more binding, comparable within an allelic series); with HOXC9 [9], 12.8 upbm affinity estimate (log intensity, higher = more binding, comparable within an allelic series); with HOXA2 [10], 13.8 upbm affinity estimate (log intensity, higher = more binding, comparable within an allelic series); with HOXC10 [11] it was 12.2 upbm affinity estimate (log intensity, higher = more binding, comparable within an allelic series). For the same sequence, the binding signal with VAX1 is 13.6 upbm affinity estimate (log intensity, higher = more binding, comparable within an allelic series); in the assay with HOXB9 [12], 11.7 upbm affinity estimate (log intensity, higher = more binding, comparable within an allelic series); with HOXC9 [13], 11.1 upbm affinity estimate (log intensity, higher = more binding, comparable within an allelic series); with PAX4 [14], 11.3 upbm affinity estimate (log intensity, higher = more binding, comparable within an allelic series); in the assay with HOXA2 [15], 11.1 upbm affinity estimate (log intensity, higher = more binding, comparable within an allelic series); in the assay with HOXA7 [16], 9.06 upbm affinity estimate (log intensity, higher = more binding, comparable within an allelic series). For the same sequence, the binding signal in the assay with HOXA2 [17] was 13 upbm affinity estimate (log intensity, higher = more binding, comparable within an allelic series); in the assay with HOXB6 [18] it was 12.4 upbm affinity estimate (log intensity, higher = more binding, comparable within an allelic series).
For TTAATTAA, the binding signal was 10.4 upbm affinity estimate (log intensity, higher = more binding, comparable within an allelic series) with HOXB9 [1]; 12.9 upbm affinity estimate (log intensity, higher = more binding, comparable within an allelic series) with HOXC9 [2]; 12.8 upbm affinity estimate (log intensity, higher = more binding, comparable within an allelic series) with VENTX; 12.2 upbm affinity estimate (log intensity, higher = more binding, comparable within an allelic series) with HOXA7 [3]; 12.4 upbm affinity estimate (log intensity, higher = more binding, comparable within an allelic series) with HOXC10 [4]; 12.6 upbm affinity estimate (log intensity, higher = more binding, comparable within an allelic series) in the assay with PAX4 [5]. The binding signal is 10.3 upbm affinity estimate (log intensity, higher = more binding, comparable within an allelic series) with HOXB6 [6]; 12.3 upbm affinity estimate (log intensity, higher = more binding, comparable within an allelic series) with HOXB9 [7]; 12.8 upbm affinity estimate (log intensity, higher = more binding, comparable within an allelic series) with HOXC9 [8]; 12.7 upbm affinity estimate (log intensity, higher = more binding, comparable within an allelic series) with HOXC9 [9]; 13.7 upbm affinity estimate (log intensity, higher = more binding, comparable within an allelic series) with HOXA2 [10]; 12.3 upbm affinity estimate (log intensity, higher = more binding, comparable within an allelic series) with HOXC10 [11]. The binding signal is 13.6 upbm affinity estimate (log intensity, higher = more binding, comparable within an allelic series) with VAX1; 12 upbm affinity estimate (log intensity, higher = more binding, comparable within an allelic series) in the assay with HOXB9 [12]; 11.5 upbm affinity estimate (log intensity, higher = more binding, comparable within an allelic series) with HOXC9 [13]; 11.4 upbm affinity estimate (log intensity, higher = more binding, comparable within an allelic series) in the assay with PAX4 [14]; 10.8 upbm affinity estimate (log intensity, higher = more binding, comparable within an allelic series) with HOXA2 [15]; 8.85 upbm affinity estimate (log intensity, higher = more binding, comparable within an allelic series) in the assay with HOXA7 [16]. For the same sequence, the binding signal with HOXA2 [17] is 13.1 upbm affinity estimate (log intensity, higher = more binding, comparable within an allelic series); with HOXB6 [18] it was 12.5 upbm affinity estimate (log intensity, higher = more binding, comparable within an allelic series).
Consider ATTAATGA, for which the binding signal in the assay with HOXB9 [1] is 10.4 upbm affinity estimate (log intensity, higher = more binding, comparable within an allelic series); with HOXC9 [2] it was 13 upbm affinity estimate (log intensity, higher = more binding, comparable within an allelic series); with VENTX it was 12.8 upbm affinity estimate (log intensity, higher = more binding, comparable within an allelic series); with HOXA7 [3] it was 12 upbm affinity estimate (log intensity, higher = more binding, comparable within an allelic series); with HOXC10 [4], 12.5 upbm affinity estimate (log intensity, higher = more binding, comparable within an allelic series); with PAX4 [5], 12.3 upbm affinity estimate (log intensity, higher = more binding, comparable within an allelic series). Further, the binding signal with HOXB6 [6] was 10.3 upbm affinity estimate (log intensity, higher = more binding, comparable within an allelic series); with HOXB9 [7] it was 12.2 upbm affinity estimate (log intensity, higher = more binding, comparable within an allelic series); with HOXC9 [8], 13 upbm affinity estimate (log intensity, higher = more binding, comparable within an allelic series); with HOXC9 [9], 12.9 upbm affinity estimate (log intensity, higher = more binding, comparable within an allelic series); with HOXA2 [10] it was 13.7 upbm affinity estimate (log intensity, higher = more binding, comparable within an allelic series); with HOXC10 [11] it was 12.3 upbm affinity estimate (log intensity, higher = more binding, comparable within an allelic series). For the same sequence, the binding signal with VAX1 is 13.4 upbm affinity estimate (log intensity, higher = more binding, comparable within an allelic series); in the assay with HOXB9 [12] it was 11.9 upbm affinity estimate (log intensity, higher = more binding, comparable within an allelic series); with HOXC9 [13], 11.2 upbm affinity estimate (log intensity, higher = more binding, comparable within an allelic series); in the assay with PAX4 [14], 11 upbm affinity estimate (log intensity, higher = more binding, comparable within an allelic series); with HOXA2 [15], 11 upbm affinity estimate (log intensity, higher = more binding, comparable within an allelic series); with HOXA7 [16], 8.94 upbm affinity estimate (log intensity, higher = more binding, comparable within an allelic series). Besides, the binding signal with HOXA2 [17] is 12.9 upbm affinity estimate (log intensity, higher = more binding, comparable within an allelic series); with HOXB6 [18], 12.3 upbm affinity estimate (log intensity, higher = more binding, comparable within an allelic series).
As to GTTAATTA, the binding signal in the assay with HOXB9 [1] was 10.3 upbm affinity estimate (log intensity, higher = more binding, comparable within an allelic series); with HOXC9 [2], 12.9 upbm affinity estimate (log intensity, higher = more binding, comparable within an allelic series); in the assay with VENTX, 13 upbm affinity estimate (log intensity, higher = more binding, comparable within an allelic series); with HOXA7 [3], 12.2 upbm affinity estimate (log intensity, higher = more binding, comparable within an allelic series); with HOXC10 [4], 12.3 upbm affinity estimate (log intensity, higher = more binding, comparable within an allelic series); in the assay with PAX4 [5], 12.7 upbm affinity estimate (log intensity, higher = more binding, comparable within an allelic series). Further, the binding signal with HOXB6 [6] was 10.2 upbm affinity estimate (log intensity, higher = more binding, comparable within an allelic series); with HOXB9 [7], 12 upbm affinity estimate (log intensity, higher = more binding, comparable within an allelic series); in the assay with HOXC9 [8], 12.8 upbm affinity estimate (log intensity, higher = more binding, comparable within an allelic series); with HOXC9 [9], 12.8 upbm affinity estimate (log intensity, higher = more binding, comparable within an allelic series); with HOXA2 [10] it was 13.8 upbm affinity estimate (log intensity, higher = more binding, comparable within an allelic series); with HOXC10 [11] it was 12.3 upbm affinity estimate (log intensity, higher = more binding, comparable within an allelic series). Also, the binding signal in the assay with VAX1 was 13.8 upbm affinity estimate (log intensity, higher = more binding, comparable within an allelic series); with HOXB9 [12], 11.8 upbm affinity estimate (log intensity, higher = more binding, comparable within an allelic series); with HOXC9 [13], 11.1 upbm affinity estimate (log intensity, higher = more binding, comparable within an allelic series); with PAX4 [14], 11.3 upbm affinity estimate (log intensity, higher = more binding, comparable within an allelic series); with HOXA2 [15], 10.9 upbm affinity estimate (log intensity, higher = more binding, comparable within an allelic series); in the assay with HOXA7 [16], 8.93 upbm affinity estimate (log intensity, higher = more binding, comparable within an allelic series). Besides, the binding signal with HOXA2 [17] was 13.2 upbm affinity estimate (log intensity, higher = more binding, comparable within an allelic series); with HOXB6 [18], 12.5 upbm affinity estimate (log intensity, higher = more binding, comparable within an allelic series).
